Source: PubChem (National Center for Advancing Translational Sciences (NCATS))
JMJD2A Tudor – qHTS Assay for Inhibitors of JMJD2A-Tudor Domain. Lysine-specific demethylase 4A (Homo sapiens), O75164. AlphaScreen JMJD2A-Tudor / H3K4me3 peptide binding. Potency, µM (titrated, usually from 114 µM), for the others: at the top dose activity change, negative = inhibition, most hits filed as inhibitors. 4.4% of 390,000 active; note: % is set by controls: 0 for no effect and ±100 for the full control effect; nearly all actives have a fitted effect of over 50% in size
PLK1 PBD block – qHTS for Inhibitors of PLK1-PDB (polo-like kinase 1 - polo-box domain): Primary Screen; Serine/threonine-protein kinase PLK1 (Homo sapiens), P53350; Plk1 PBD binding of FITC phosphopeptide, fluorescence polarization; Potency, µM, inactives show max response, negative = inhibition, most hits filed as inhibitors; 2.8% of 360,000 active; AID 720504, 2013; note: series mostly up to about 57 µM; % is set by controls: 0 for no effect and ±100 for the full control effect; nearly all actives have a fitted effect of over 65% in size
Target sequence (P53350 whole entry, looked up, the tested form may be a part): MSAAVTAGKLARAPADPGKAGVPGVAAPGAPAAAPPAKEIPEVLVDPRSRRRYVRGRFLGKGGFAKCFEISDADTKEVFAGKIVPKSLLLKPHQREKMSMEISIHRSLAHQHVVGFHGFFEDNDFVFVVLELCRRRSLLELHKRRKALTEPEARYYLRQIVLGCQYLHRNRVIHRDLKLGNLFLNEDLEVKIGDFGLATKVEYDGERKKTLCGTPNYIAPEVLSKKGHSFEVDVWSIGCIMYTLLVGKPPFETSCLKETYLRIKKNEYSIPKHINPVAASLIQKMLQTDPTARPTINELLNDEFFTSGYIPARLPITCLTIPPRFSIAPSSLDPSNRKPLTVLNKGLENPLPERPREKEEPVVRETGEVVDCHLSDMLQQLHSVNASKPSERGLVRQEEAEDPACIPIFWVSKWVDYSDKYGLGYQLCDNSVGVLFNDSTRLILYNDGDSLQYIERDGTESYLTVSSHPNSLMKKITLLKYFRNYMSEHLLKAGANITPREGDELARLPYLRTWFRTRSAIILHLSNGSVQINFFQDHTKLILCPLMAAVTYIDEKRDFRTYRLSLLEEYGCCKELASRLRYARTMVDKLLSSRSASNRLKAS
BAZ2B block – qHTS Assay for Inhibitors of BAZ2B | Bromodomain adjacent to zinc finger domain protein 2B (Homo sapiens), Q9UIF8 | AlphaScreen BAZ2B-H3K14Ac peptide displacement | Potency, µM (top dose mostly 114 µM), without a hit: at the top dose activity change, negative = inhibition, actives largely listed as inhibitors | 4.4% of 360,000 active; note: % is set by controls: 0 for no effect and ±100 for the full control effect; nearly all actives have a fitted effect of over 60% in size
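AlphaScreen displacement: compounds (up to 110uM) incubated 30 min at room temperature with a preformed 50 nM BAZ2B/50 nM biotinylated H3K14Ac peptide complex in PBS pH 7.4 with Tween-20. Donor and acceptor beads at 10 ug/mL final added, 20 min light-protected before reading.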
VDR inhibitor – Inhibitors of the vitamin D receptor (VDR): qHTS | VDR-SRC2-3 peptide fluorescence polarization, 2 h | Potency, µM, for the others: max response, negative = inhibition, actives largely listed as inhibitors | 0.93% of 400,000 active; note: % is set by controls: 0 for no effect and ±100 for the full control effect
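Fluorescence polarization assay of small-molecule disruption of VDR binding to coregulator peptide SRC2-3. Compounds and controls pin-transferred, then read after 2 h incubation at ambient room temperature.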
G9a block – qHTS Assay for Inhibitors of Histone Lysine Methyltransferase G9a; G9a H3K9 monomethylation, AlphaScreen, 2 h; Potency, µM (top dose mostly 102 µM), without a hit: at the top dose activity, negative = inhibition, hits mostly inhibitors; 8.8% of 350,000 active; AID 504332, 2011; note: % is set by controls: 0 for no effect and ±100 for the full control effect; nearly all actives have a fitted effect of over 75% in size
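Compounds were preincubated with 20 nM G9a for 15 min, after which biotinylated H3K9 peptide (500 nM) and SAM (20 uM) started a 2 h room-temperature reaction. Monomethylated product was quantified by antibody-based AlphaScreen chemiluminescence.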
HP1b binding inh – HTS for Inhibitors of HP1-beta Chromodomain Interactions with Methylated Histone Tails | AlphaScreen HP1-beta / biotin-H3K9me3 peptide binding | 0.56% of 390,000 active | Potency, µM (titrated, usually from 114 µM), for inactives: at the top dose activity change, negative = inhibition, hits mostly inhibitors | Chromobox protein homolog 1 (Homo sapiens), P83916; note: nearly all actives have a fitted effect of over 70% in size
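AlphaScreen: HP1-beta (50 nM) preformed 30 min with biotin-H3(1-18)K9me3 peptide (50 nM) in PBS pH 7.4, 0.01% Tween-20. Compound added for 30 min at RT, then streptavidin donor/nickel chelate acceptor beads (10 ug/mL) for 30 min.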
Numbers without * were called inactive; ? = inconclusive; / = no result given; [ ] = remark or other dose. Sampled rows, rich in hits. Any-hit rate of the full collection: about 11%. Calls come from the whole dose curve; as a rule, active = well fitted curve in the direction sought with a large enough effect; inconclusive = small, poorly fitted or top-dose-only effect, or another doubt; inactive = no such curve, though single readings can be large; an effect the other way counts as inactive or inconclusive. Potency is the fitted concentration of half-maximal effect.

SMILES	JMJD2A Tudor	PLK1 PBD block	BAZ2B block	VDR inhibitor	G9a block	HP1b binding inh
CCOc1ccc(N2CC(C(=O)Nc3ccc(S(=O)(=O)N4CCCC4)cc3)CC2=O)cc1 (stereo not given)	-5%	-3%	-2%	9%	35µM*	18%
COc1ccc(C(=O)Cn2c(N3CCOCC3)nc3ccccc32)cc1OC	/	/	29%	/	16%[59 µM]	/
C[n+]1cn(Cc2ccc(C#N)cc2)c2ccccc21	-2%	-2%	0%	9%	0%	49%
NC(=O)C1CN(S(=O)(=O)c2ccc(Cl)cc2F)c2ccccc2O1 (stereo not given)	-10%	1%	-2%	8%	79µM*	7%
COC(=O)Cn1c(SCc2ccccc2)nc2ccccc21	13%[11.4 µM]	27µM*	9%	-9%	33%	19%
O=C(O)CCCCCCCCc1cn(CCc2c[nH]c3ccccc23)nn1	-28%	-11%	-38%	-8%	28µM*	14%
O=C(O)[C@H]1Cc2ccccc2CN1S(=O)(=O)c1ccc(F)cc1	-6%	-9%	-2%	-4%	-7%	31%
CCN(CC(=O)Nc1c(F)cccc1F)C(=O)c1c(-c2ccccc2Cl)noc1C	/	-1%	/	/	/	/
Clc1ccc(OCc2nn3c(-c4ccco4)nnc3s2)cc1	-20%[11.4 µM]	24µM*	?	-19%	?	-20%
COc1ccc(Br)cc1/C=N/Nc1cccc(C(=O)O)c1	-26%	?	-27%	-13%	10µM*	5%
COc1cc(C2SC(C)C(=O)N2CCc2ccccc2)cc(OC)c1OC (stereo not given)	-7%	-18%	-3%	-4%	50µM*	31%
c1ccc2cc(N3CCCCC3)ccc2c1	-30%	0%	/	-8%	/	28%[57 µM]
CC(=O)C1=C(C)Nc2ncnn2C1c1ccccc1F (stereo not given)	-18%	-9%	0%	11%	36%	25%
Cc1n[nH]c(C)c1CCC(=O)N/N=C/C=C/c1ccccc1	-11%	-11%	-20%	-8%	-47%	17%
CCCOc1cccc(C(=O)N/N=C/c2ccoc2)c1	-21%	-19%	?	-9%	/	6%
COc1ccc(/C=C/C(=O)c2cc(F)ccc2OC(=O)c2ccccc2)cc1OC	-20%	1%	/	40µM*	/	8%
CN(C)C(=O)CSc1nc2ccccc2n1Cc1ccccc1	-9%	5%	20%	-2%	12%	36%
O=C(COC(=O)Cc1ccccc1F)Nc1ccc(Cl)cn1	20µM*	17µM*	12%	?	-30%	-11%
CCN1CCN(CCCNC(=O)c2ccc3c(c2)N(Cc2ccc(C)cc2)CCS3)CC1	?	0%	?	-4%	?	-12%
COc1cccc(NC(=O)c2c(C(=O)Nc3ccccc3)sc3nc(C)cc(=O)n23)c1	-3%	/	-1%	4%	-33%[59 µM]	24%
